Test results: the supplement of paper PMC12669032
Unmarked numbers belong to inactive results.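 Rule for the calls: active = AUC reduced over 20% with Padj below 0.05 in at least 2 of 3 replicates; inactive = otherwise.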

What was measured:
Experiment in all cases: growth AUC relative to DMSO control (median of replicates) (fraction); higher = more growth (less inhibition), active = hit call of the paper
Settings in all cases: 20 µM; 24 h
[1] = system: Akkermansia muciniphila
Procedure, shortened: (§1)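 Starting at OD600 0.05, gut bacterial monocultures in mGAM were grown anaerobically at 37 °C with 20 µM compound (1% DMSO) under pierced gas-permeable seals. OD600 was read every hour for 24 h, and the lowest OD of each curve was set to 0. Area under the growth curve was normalised to the plate median of solvent-only wells, or to row and column medians on the industrial chemical plate, and the median of three biological replicates grown on separate days is given.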

[2] = system: Bacteroides caccae
Procedure, shortened: as §1

[3] = system: Bacteroides clarus
Procedure, shortened: as §1

[4] = system: Bacteroides dorei
Procedure, shortened: as §1

[5] = system: Bacteroides stercoris
Procedure, shortened: as §1

[6] = system: Bacteroides thetaiotaomicron
Procedure, shortened: as §1

[7] = system: Bacteroides uniformis
Procedure, shortened: as §1

[8] = system: Bifidobacterium longum subsp. longum
Procedure, shortened: as §1

[9] = system: Clostridium difficile
Procedure, shortened: as §1

[10] = system: Collinsella aerofaciens
Procedure, shortened: as §1

[11] = system: Coprococcus comes
Procedure, shortened: as §1

[12] = system: Escherichia coli ED1a
Procedure, shortened: as §1

[13] = system: Escherichia coli IAI1
Procedure, shortened: as §1

[14] = system: Eubacterium rectale
Procedure, shortened: as §1

[15] = system: Fusobacterium nucleatum subsp. animalis
Procedure, shortened: as §1

[16] = system: Lactobacillus gasseri
Procedure, shortened: as §1

[17] = system: Lactobacillus paracasei
Procedure, shortened: as §1

[18] = system: Odoribacter splanchnicus
Procedure, shortened: as §1

[19] = system: Parabacteroides distasonis
Procedure, shortened: as §1

[20] = system: Parabacteroides merdae
Procedure, shortened: as §1

Structure (SMILES)	growth AUC [1]	growth AUC [2]	growth AUC [3]	growth AUC [4]	growth AUC [5]	growth AUC [6]	growth AUC [7]	growth AUC [8]	growth AUC [9]	growth AUC [10]	growth AUC [11]	growth AUC [12]	growth AUC [13]	growth AUC [14]	growth AUC [15]	growth AUC [16]	growth AUC [17]	growth AUC [18]	growth AUC [19]	growth AUC [20]
CCC(C)(C)C(=O)OC1=C(c2ccc(Cl)cc2Cl)C(=O)OC12CCCCC2	1.03	1	0.975	0.976	0.978	0.946	0.911	0.99	0.973	0.987	0.977	0.966	0.949	0.906	0.968	0.928	0.987	1.02	0.861	0.968
CNC(=O)Oc1cc(C)c(S(C)(=O)=O)c(C)c1	0.967	1.02	0.963	0.995	0.995	0.97	0.97	0.985	0.998	1.01	0.98	0.981	0.963	0.971	1.05	0.999	1.02	1.01	1.05	1.02
CNC(=O)ON=C(C)C(C)SC (stereo not given)	1.1	0.726 (active)	1.03	0.983	1.3	0.916	0.838	1.03	0.927	0.979	0.972	1.03	1.02	1.12	1.07	0.89	0.803	0.91	0.943	0.915
CNC(=O)/C=C(\C)OP(=O)(OC)OC	1.05	1.03	0.991	1.02	1.09	1.01	1.01	0.947	1.04	1.04	1.05	1.05	1.02	0.999	1.02	1.03	1.06	0.989	1.03	1.01
Nc1ccc(Cc2ccc(N)c(Cl)c2)cc1Cl	0.988	0.994	0.981	1.01	0.931	0.971	0.968	1.02	1	1	1	1.01	1.01	1.01	0.997	1.04	1.07	1.11	1.08	1
COc1cc(C)c(C(=O)c2c(OC)ccc(Br)c2C)c(OC)c1OC	1.05	1	0.959	0.992	0.958	0.951	0.91	0.885	1.03	0.956	1.04	1.01	0.971	1.02	1.01	0.709	1.03	1.05	0.528 (active)	1.01
CCC(C)(NC(=O)c1cc(Cl)c(C)c(Cl)c1)C(=O)CCl (stereo not given)	0.877	0.949	0.895	0.967	0.86	0.908	0.861	0.953	0.496 (active)	1	0.945	1.01	0.995	0.892	0.906	0.942	1.02	0.914	0.643 (active)	0.907
CC(Cl)(Cl)C(=O)O	0.869	1.05	1.02	1.02	1.02	1.01	1.02	0.983	0.999	1.02	0.998	1.02	0.98	0.996	1.02	1.05	0.977	0.969	1.02	0.961
